Rows were chosen to be rich in hits. Some 3.3% of all compounds tested hit in one or more screens of this group.
ROMK mod – human ROMK K+ channel modulation, primary screen | P48048 | Tet-inducible ROMK, thallium flux fluorescence; actives lie on both sides | B-score at 10 µM | 2% of 130,000 active | AID 1918;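 active = signal ratio slope over the read window, or its plate-corrected B-score, at least 3 SD from the plate mean, either direction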;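 note: B-score of the F/F0 ratio slope over 7 to 12 s after thallium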
Target sequence (P48048 whole entry, looked up): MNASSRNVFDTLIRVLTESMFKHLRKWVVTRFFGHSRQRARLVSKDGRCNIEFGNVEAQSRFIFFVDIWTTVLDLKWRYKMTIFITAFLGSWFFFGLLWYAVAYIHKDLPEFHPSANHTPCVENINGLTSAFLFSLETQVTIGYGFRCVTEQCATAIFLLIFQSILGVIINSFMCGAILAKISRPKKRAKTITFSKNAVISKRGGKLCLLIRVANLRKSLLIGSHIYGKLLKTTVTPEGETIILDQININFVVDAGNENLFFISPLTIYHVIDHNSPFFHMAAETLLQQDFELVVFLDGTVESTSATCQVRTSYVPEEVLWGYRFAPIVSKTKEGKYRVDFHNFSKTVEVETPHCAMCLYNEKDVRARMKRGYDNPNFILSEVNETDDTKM
WT yeast gro inh – growth inhibition of WT yeast, mitochondrial fusion screen; mitochondrial fusion phenotypic screen, WT strain; inhibition, % at 10 µM; 2.1% of 190,000 active; AID 1362; in the data active = inhibition above about 58%; tested in S. cerevisiae
PERK inh – inhibitors of human PERK kinase; CHO PERK-DD fusion, SEAP luminescence translation reporter; 0.17% of 220,000 active; AID 1416; Q9NZJ5; inhibition, % at 5.6 µM;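 active = inhibition above the mean inhibition of all tested compounds plus 3 SD, set separately per screening campaign, cut at about 2.9% in these data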;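 note: PERK kinase domain activated by AP20187 dimerizer at 100 nM; 0% = DMSO with dimerizer and 100% = rapamycin at 8.4 µM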
Arbovirus inh – arbovirus infection inhibition | 0.37% of 200,000 active | inhibition, % at 10 µM | arbovirus infection cell-based antiviral screen; in the data active = inhibition above about 30%
ROMK hit retest – retested hit modulating human ROMK potassium channel; ROMK thallium flux, fluorescence ratio; stronger effect = lower value; normalized thallium flux (F/F0 slope) at 10 µM; 54% of 3,000 active; shares compounds with ROMK mod;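 active = Flux at 10 µM at least 3 SD below or above vehicle control mean in one or both replicates; inconclusive = no clear call, values can overlap the other calls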
An asterisk follows results filed as active.

Screening Cc1ccc(-n2ncc(C(=O)Nc3cc(Cl)ccc3Cl)c2C2CCNCC2)cc1 returned ROMK mod -6.2*, WT yeast gro inh 5, PERK inh 0, Arbovirus inh -18 and ROMK hit retest 0.058*.
O=C(Nc1ccc(Cl)cc1)C1=Cc2cc(Cl)ccc2OC1 was read as ROMK mod -0.029, WT yeast gro inh -5, PERK inh 1 and Arbovirus inh 0.
`Cc1ccc(O)c(NC(=S)NC(=O)c2ccccc2Cl)c1` gave ROMK mod -0.69, WT yeast gro inh 20, PERK inh 0 and Arbovirus inh -2.
CCn1c(=O)n(CC)c2cc(S(=O)(=O)N3CCc4ccccc43)ccc21 was read as WT yeast gro inh 12, PERK inh -1, Arbovirus inh -18 and ROMK hit retest inconclusive.
`CCOC(=O)COc1ccc(/C=C/[N+](=O)[O-])c(OCC(=O)OCC)c1` gave ROMK mod -0.49, WT yeast gro inh 14, PERK inh -1 and Arbovirus inh -22.
`Cc1ccc(SCCNC(=S)Nc2ccc(C)c(C)c2)cc1` gave WT yeast gro inh 65, PERK inh 0 and Arbovirus inh -5.
`O=C(O)c1sccc1Oc1ccc(F)cc1[N+](=O)[O-]` gave WT yeast gro inh 19, PERK inh 1 and Arbovirus inh -1.
Screening O=C(COc1ccccc1)Nc1ccccc1Cl returned ROMK mod -0.21, WT yeast gro inh 9, PERK inh 1 and Arbovirus inh -1.
CC1CCN(c2nc(N3CCCCC3)nc(N3CCCCC3)n2)CC1 was read as WT yeast gro inh 38, PERK inh 0 and Arbovirus inh 11.
For COc1cc(/C=C(/C#N)C(=O)Nc2ccccc2)ccc1OCc1ccc(C(=O)O)cc1 the results were ROMK mod -2.5*, WT yeast gro inh -6, PERK inh 2, Arbovirus inh 8 and ROMK hit retest 0.053*.
COC(=O)[C@@]1(Cc2ccc(F)cc2)[C@H]2c3cc(C(=O)N4CCCC4)n(CCc4ccc(O)c(O)c4)c3C[C@H]2CN1C(=O)c1ccccc1 was read as ROMK mod -2.3, WT yeast gro inh -3, PERK inh -1, Arbovirus inh -42 and ROMK hit retest inconclusive.
For CC(=O)NC(Cc1ccc(O)cc1)C(=O)NN (stereo not drawn) the results were ROMK mod 1.3, WT yeast gro inh -15, PERK inh 0 and Arbovirus inh 7.
`Oc1[nH]c2ccccc2c1N=Nc1ccccc1` gave PERK inh 0 and ROMK hit retest 0.068*.
Screening O=C(Nc1ccc2c(c1)nc1n2CCN(C2CCCCC2)C1)NC1CCCCC1 returned ROMK mod -3.1*, WT yeast gro inh -13, PERK inh 1, Arbovirus inh -12 and ROMK hit retest 0.042*.
COc1ccc(NC(=O)Nc2ccc(F)cc2)c(C)c1 was read as ROMK mod -2.1*, WT yeast gro inh -1, PERK inh 0, Arbovirus inh 2 and ROMK hit retest 0.075.
`CCN1CCN(c2c(/C=C3\SC(=S)N(Cc4ccco4)C3=O)c(C)c(C#N)c(=O)n2C)CC1` gave PERK inh 1 and ROMK hit retest 0.048*.
For CC(O)CNc1nc2ccccc2n1CC(=O)NCC(F)(F)F (stereo not drawn) the results were ROMK mod 0.0065, WT yeast gro inh -3, PERK inh 1 and Arbovirus inh 9.
`CCN(CC)c1ccc(/C=c2\sc3nc4ccccc4n3c2=O)c(O)c1` gave ROMK mod -4.8*, WT yeast gro inh 45, PERK inh -1, Arbovirus inh 25 and ROMK hit retest 0.03*.
For CC(OC(=O)CNC(=O)C12CC3CC(CC(C3)C1)C2)C(=O)Nc1ccc(S(N)(=O)=O)cc1 (stereo not drawn) the results were ROMK mod -0.51, WT yeast gro inh -2, PERK inh 1 and Arbovirus inh 8.
For CN1C(=O)C2(OCC(COc3ccc(Cl)cc3)O2)c2ccccc21 (stereo not drawn) the results were WT yeast gro inh 13, PERK inh -1, Arbovirus inh 4 and ROMK hit retest 0.078.
`COc1ccccc1C1=NOC(COc2ccc3c(C)cc(=O)oc3c2)C1` (stereo not drawn) gave ROMK mod 3.3*, PERK inh -1 and ROMK hit retest 0.082.
`Cc1ccc(CNC(=O)CNS(=O)(=O)c2ccc3nc(C)sc3c2)cc1` gave ROMK mod -1.6, WT yeast gro inh 8, PERK inh 0 and Arbovirus inh -1.
`CCCN(C(=O)CSc1nnnn1C)C1CCS(=O)(=O)C1` (stereo not drawn) gave ROMK mod -0.14, WT yeast gro inh -9, PERK inh 0, Arbovirus inh -3 and ROMK hit retest 0.08.
CC(/C=N/NC(=O)c1cc(-c2ccncc2)nc2ccccc12)=C\c1ccco1 was read as ROMK mod 3.7*, WT yeast gro inh -6, PERK inh 0, Arbovirus inh -4 and ROMK hit retest 0.09.
For CCN(CC(O)Cn1c2ccccc2c2ccccc21)S(=O)(=O)c1ccc(C)cc1 (stereo not drawn) the results were ROMK mod -1.3, WT yeast gro inh 34, PERK inh 0 and Arbovirus inh -34.
Screening CN1CC=C2C(C#N)=C(N)C(C#N)(C#N)[C@H](c3cccc(Cl)c3)C2C1 (stereo partly drawn) returned ROMK mod -3.8*, WT yeast gro inh 7, PERK inh 1, Arbovirus inh 3 and ROMK hit retest 0.045*.
Screening Cc1ccc(C)c(N2CCN(C(=O)CCNC(=O)Cn3ccc4ccccc4c3=O)CC2)c1 returned ROMK mod -0.0011, WT yeast gro inh 13, PERK inh 0 and Arbovirus inh 8.
For Cn1c2c(c(=O)n(C)c1=O)C(C(F)(F)F)(C(F)(F)F)N=C(CCC1CCCCC1)N2 the results were ROMK mod -0.062, WT yeast gro inh 35, PERK inh -1 and Arbovirus inh -21.
CC1(C)CN=C(N(Cc2ccccc2)C(=O)Nc2ccccc2)S1 was read as ROMK mod 1.3, WT yeast gro inh 1, PERK inh 0 and Arbovirus inh -2.
For OCC1CCCN(C(=S)Nc2ccc(Nc3ccccc3)cc2)C1 (stereo not drawn) the results were ROMK mod -0.041, WT yeast gro inh 5, PERK inh 0 and Arbovirus inh -14.
Screening COc1ccccc1OCCOCCOc1ccccc1Cl returned ROMK mod -2.8*, WT yeast gro inh -4, PERK inh 0, Arbovirus inh 7 and ROMK hit retest 0.074.
For Cc1ccc(Cl)cc1N1CCN(CC(=O)Nc2ccc(CN3CCCCC3)cc2)CC1 the results were ROMK mod -4.6*, WT yeast gro inh 45, PERK inh -2, Arbovirus inh -37 and ROMK hit retest 0.054*.
Cn1cccc1/C=C1\SC(=S)N(NC(=O)c2ccc(F)cc2)C1=O was read as ROMK mod -0.63 and PERK inh 0.
`Cc1ccc(N2NC(=O)/C(=C\c3cc4c(cc3[N+](=O)[O-])OCO4)C2=O)cc1C` gave ROMK mod -4.9*, WT yeast gro inh -4, PERK inh 1, Arbovirus inh -19 and ROMK hit retest 0.048*.

Compound activity as filed in PubChem.
